# Experimental data taken from PubChem BioAssay (Tox21).
# Inconclusive results are not listed. Where a call stands in place of a potency, no number is given. Values without a mark were called inactive. The source made the active and inactive calls. The call rests on the fitted dose curve.
# Molecular target: 5-hydroxytryptamine receptor 2A (Homo sapiens) (UniProt P28223)
# Experiment: 5-hydroxytryptamine receptor 2A (HTR2A) small molecule antagonists, cell-based qHTS assay (AID 1963586); further: nearly all actives have a fitted effect of over 45% in size
# Conditions: HTR2A-CHO cells, DOI-induced calcium flux, fluorescence; series mostly up to 61.5 µM
# From the text: National Center for Advancing Translational Sciences [NCATS]
# Division of Preclinical Innovation [DPI]
# U.S. Environmental Protection Agency [EPA]
# National Institutes of Environmental Health Sciences [NIEHS]
# National Toxicology Program [NTP]
# U.S. Food and Drug Administration [FDA]
# The HTR2A receptor is a subtype of the 5-HT2 receptor that belongs to the serotonin receptor family and is a G protein-coupled receptor (GPCR). The HTR2A-CHO cell line stably expressing human 5-hydroxytryptamine receptor 2A (HTR2A) can be used for screening antagonists of interactions between 5-HT2 and its ligands. The HTR2A-CHO calcium flux assay is a homogeneous fluorescence-based assay for detecting the intracellular calcium level using FDSS kinetic plate reader system.
# Tox21 Assay Protocol Summary:
# HTR2A-CHO cells were dispensed at 2000 cells/3uL/well in 1536-well black-clear bottom plates using a Multidrop Dispenser. After the assay plates were incubated at a 37 C/5% CO2 incubator for 18 h, 3 uL of Dye Loading Buffer was transferred to the assay plate by a Flying Reagent Dispenser. The assay plates were incubated at 37 C for 1h. For antagonist mode, 23 nL of compounds dissolved in DMSO, positive controls or DMSO only was transferred to the assay plate by a pin tool. After 5 min incubation at room temperature, 1.5 uL of 4-Iodo-2,5-dimethoxy-alpha-methylbenzeneethanamine hydrochloride (DOI) at 4nM was added to each well. The fluorescence intensity in the plates was measured using FDSS 7000EX kinetic plate reader for 3 min at 1 sec intervals.
# Sequence of 5-hydroxytryptamine receptor 2A (Homo sapiens) (P28223 whole entry, looked up): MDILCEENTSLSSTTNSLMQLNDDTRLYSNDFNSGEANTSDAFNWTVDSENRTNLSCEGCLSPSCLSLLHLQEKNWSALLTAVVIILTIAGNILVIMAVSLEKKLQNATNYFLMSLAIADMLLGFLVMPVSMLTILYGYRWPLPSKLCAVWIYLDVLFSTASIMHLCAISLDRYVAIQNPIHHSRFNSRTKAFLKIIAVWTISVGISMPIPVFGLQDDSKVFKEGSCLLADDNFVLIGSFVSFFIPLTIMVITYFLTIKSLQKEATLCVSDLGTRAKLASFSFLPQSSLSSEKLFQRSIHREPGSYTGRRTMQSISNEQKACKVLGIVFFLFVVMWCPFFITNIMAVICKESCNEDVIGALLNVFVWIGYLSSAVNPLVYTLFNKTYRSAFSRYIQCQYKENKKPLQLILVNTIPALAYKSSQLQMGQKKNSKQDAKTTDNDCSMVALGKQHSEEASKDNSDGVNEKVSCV
Structure (SMILES),Potency,"activity, negative = inhibition"
O=C(c1ccccc1O)c1ccccc1O,inactive,–
CC1CCc2nccnc21 (stereo not given),inactive,–
C[C@H]1C[C@@H](O)CC(C)(C)C1,inactive,–
C[C@H]1C[C@H](O)c2ccsc2S1(=O)=O,inactive,–
O=C(O)Cc1cccc(-c2cc(CCCCCCc3ccc(O[C@H]4O[C@H](CO)[C@@H](O)[C@H](O)[C@@H]4O)c(-c4cccc(CC(=O)O)c4)c3)ccc2O[C@H]2O[C@H](CO)[C@@H](O)[C@H](O)[C@@H]2O)c1,–,2.29% [at 0.233 µM]
C1CCC(SSC2CCCCC2)CC1,inactive,–
COc1cc(C=O)ccc1OC(=O)C(C)C,inactive,–
Cc1onc(-c2ccccc2)c1C(=O)Cl,inactive,–
O=C1OCCO1,inactive,–
CCN[C@H]1CN(CCCOC)S(=O)(=O)c2sc(S(N)(=O)=O)cc21,inactive,–
CC1CNCC(C)O1 (stereo not given),inactive,–
COC(=O)Cc1cccc2ccccc12,inactive,–
NCCNCCN,inactive,–
Cc1c(I)c(=O)n(-c2ccccc2)n1C,inactive,–
CCCCCCCO,inactive,–
C/C(=C(\CCO)SS/C(CCO)=C(\C)N(C=O)Cc1cnc(C)nc1N)N(C=O)Cc1cnc(C)nc1N,inactive,–
CCCCCCCN,inactive,–
C[N+](C)(C)CC[N+]1(C)Cc2c(Cl)c(Cl)c(Cl)c(Cl)c2C1,inactive,–
CCO[Si](CCCN=C=O)(OCC)OCC,inactive,–
CCCC(C)CCC(C)=O (stereo not given),inactive,–

Structure (SMILES),Potency,"activity, negative = inhibition"
CO[Si](C)(C)OC,inactive,–
CC(=O)Nc1c(I)cc(I)c(C(=O)O)c1I,inactive,–
CCCCC(CC)COCCC#N (stereo not given),inactive,–
CC(=O)OC1CC(C)OC(C)O1 (stereo not given),inactive,–
O=Cc1ccc(F)cc1,inactive,–
Cc1cc(C)c(N=Nc2c(O)c(S(=O)(=O)O)cc3cc(S(=O)(=O)O)ccc23)cc1C,–,-22.1% [at 5.62 µM]
O=C(/C=C/c1ccccc1)OCc1ccccc1,inactive,–
c1ccc2c(c1)-c1cccc3c1c-2cc1ccccc13,inactive,–
CC(=O)CC(C)=O,inactive,–
CC(C)C(=O)O,inactive,–
O=C(Nc1ccc([N+](=O)[O-])cc1Cl)c1cc(Cl)ccc1O,inactive,–
CCC(C)(C)C,inactive,–
Cc1cc(O)cc2c1O[C@](C)(CCC[C@H](C)CCC[C@H](C)CCCC(C)C)CC2,inactive,–
Cc1ccc2c(ccc3ccccc32)c1,inactive,–
Cc1sccc1Br,inactive,–
O=S(=O)(O)c1cccc(S(=O)(=O)O)c1,inactive,–
CC/C=C\CCOC(=O)CC,inactive,–
O=S(=O)(O)CO,inactive,–
FC(F)(F)c1ccccc1,inactive,–
Cc1ccc2oc(=O)ccc2c1,inactive,–
